PubChem BioAssay (NCATS)
Results filed as inconclusive are left out. Entries that show only a call come without a potency. The source made the active and inactive calls. The call rests on the fitted dose curve; in most records, active means well fitted cell-killing curve with a large enough effect; inconclusive means small, poorly fitted or top-dose-only effect; inactive means flat fitted curve, though single readings scatter.

Test: Cell Viability - LYMP2-024 (AID 988); further: nearly all actives have a fitted effect of over 60% in size
Details: LYMP2-024 lymphoblastoid cell viability; series mostly up to 92.2 µM
Procedure, shortened: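 Steps: seed 2500 cells/well, 5 hr 37 C; add compound, 24 hr 37 C; add CellTiter-Glo, 30 min room temperature; read luminescence. AC50 derived by Hill modelling of concentration-dependent ATP loss.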

| Structure (SMILES) | Potency |
| --- | --- |
| CNC(=O)c1ccccc1 | inactive |
| C/C=C(/C)C#N | inactive |
| O=c1[nH][nH]c(=O)c2cc([N+](=O)[O-])ccc12 | inactive |
| CC(C)CO | inactive |
| Cc1ccc(C#N)cc1 | inactive |

Test: Cell Viability - LYMP2-026 (AID 989);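 further: cells exposed to compound for 24 h at 37 °C; nearly all actives have a fitted effect of over 50% in size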
Details: LYMP2-026 lymphoblastoid cell viability, qHTS; series mostly up to 92.2 µM
Procedure, shortened: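 Luminescent ATP signal (CellTiter-Glo, 30 min room temperature) measures viable lymphoblastoid cells after 24 hr compound treatment at 37 C. Decreased ATP reflects acute toxicity; AC50 values come from Hill-equation modeling.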

| Structure (SMILES) | outcome |
| --- | --- |
| CC(C)N(C)C | inactive |
| CC#N | inactive |
| O=Cc1c(Cl)cccc1Cl | inactive |
| Nc1nc2ccccc2[nH]1 | inactive |
| C=C(C)OC(C)=O | inactive |
| C=C(C)C(=O)OCCCCCC | inactive |
| Cc1ccc2ccccc2c1[N+](=O)[O-] | inactive |
| Cc1cscn1 | inactive |
| CCOC(=O)OCC | inactive |
| C=CCCCCCC | inactive |
| C=C(C)C(=O)OCC(C)C | inactive |
| O=Cc1ccc(C(=O)O)cc1 | inactive |
| CC(C)=CCl | inactive |
| Cc1ccc(CO)cc1 | inactive |
| NC(=O)NC(N)=O | inactive |
| CN(C)CCCNCCCN | inactive |
| Cc1cccc(C)c1 | inactive |
| CC(CCl)OC(C)CCl (stereo not drawn) | inactive |
| CCCCC(CC)COC(=O)CCCCC(=O)OCC(CC)CCCC (stereo not drawn) | inactive |
| C=Cc1ccccc1C=C | inactive |
| C/C=C1\CC2C=CC1C2 (stereo not drawn) | inactive |
| CNC(=O)c1ccccc1 | inactive |
| C/C=C(/C)C#N | inactive |
| O=c1[nH][nH]c(=O)c2cc([N+](=O)[O-])ccc12 | inactive |
| CC(C)CO | inactive |
| Cc1ccc(C#N)cc1 | inactive |

Test: Cell Viability - LYMP1-002 - Assay at 24 hr (AID 993)
Details: LYMP1-002 lymphoblastoid cells viability; series mostly up to 92.2 µM
Procedure, shortened: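 Cells plated 2500/well, 5 hr 37 C; compounds added, 24 hr 37 C; CellTiter-Glo added, 30 min RT; luminescence read. Tetraoctylammonium bromide positive control. Hill-equation AC50.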

| Structure (SMILES) | Potency |
| --- | --- |
| CC(C)N(C)C | inactive |
| CC#N | inactive |
| O=Cc1c(Cl)cccc1Cl | inactive |
| Nc1nc2ccccc2[nH]1 | inactive |
| C=C(C)OC(C)=O | inactive |
| CCOCCOCC | inactive |
| CNc1ccc([N+](=O)[O-])cc1 | inactive |
| O=P(O)(OCc1ccccc1)OCc1ccccc1 | inactive |
| C=C(C)C1CC=C(C)C(OC(C)=O)C1 (stereo not drawn) | inactive |
| Oc1c(Cl)ccc(Cl)c1Cl | inactive |
| C=C(C)C(=O)OCCCCCC | inactive |
| Cc1ccc2ccccc2c1[N+](=O)[O-] | inactive |
| Cc1cscn1 | inactive |
| CCOC(=O)OCC | inactive |
| C=CCCCCCC | inactive |
| C=C(C)C(=O)OCC(C)C | inactive |
| O=Cc1ccc(C(=O)O)cc1 | inactive |
| COc1ccc(N=[N+]([O-])c2ccc(OC)cc2)cc1 | inactive |
| CC(C)=CCl | inactive |
| Cc1ccc(CO)cc1 | inactive |

| Structure (SMILES) | Potency |
| --- | --- |
| COc1cccc2sc(N)nc12 | inactive |
| CCCCCCCCC/C=C/CC1CC(=O)OC1=O (stereo not drawn) | inactive |
| NC(=O)NC(N)=O | inactive |
| CN(C)CCCNCCCN | inactive |
| Cc1ccc2ncccc2c1 | inactive |
| Cc1cccc(C)c1 | inactive |
| O=C(O)c1cc(Cl)cc(Cl)c1 | inactive |
| CC(CCl)OC(C)CCl (stereo not drawn) | inactive |
| CCCCC(CC)COC(=O)CCCCC(=O)OCC(CC)CCCC (stereo not drawn) | inactive |
| CCCCN(CCO)CCCC | inactive |
| Nc1cc(Cl)c(N)c(Cl)c1 | inactive |
| CC(C)(c1cc(Br)c(OCC(Br)CBr)c(Br)c1)c1cc(Br)c(OCC(Br)CBr)c(Br)c1 (stereo not drawn) | inactive |
| C=Cc1ccccc1C=C | inactive |
| C/C=C1\CC2C=CC1C2 (stereo not drawn) | inactive |
| CNC(=O)c1ccccc1 | inactive |
| C/C=C(/C)C#N | inactive |
| O=c1[nH][nH]c(=O)c2cc([N+](=O)[O-])ccc12 | inactive |
| CC(C)CO | inactive |
| Cc1ccc(C#N)cc1 | inactive |

Test: Cell Viability - LYMP1-002 - Assay at 40 hr (AID 994); further: nearly all actives have a fitted effect of over 60% in size
Details: LYMP1-002 lymphoblastoid cell viability; series mostly up to 92.2 µM
Procedure, shortened: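 Luminescent ATP signal served as the viability readout, with decreases taken as toxicity. Cells were treated with compounds across a concentration range for 40 hours at 37 C, and AC50 values came from standard Hill modeling.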

| Structure (SMILES) | Potency |
| --- | --- |
| CC(C)N(C)C | inactive |
| CC#N | inactive |
| O=Cc1c(Cl)cccc1Cl | inactive |
| Nc1nc2ccccc2[nH]1 | inactive |
| C=C(C)OC(C)=O | inactive |
| CCOCCOCC | inactive |
| CNc1ccc([N+](=O)[O-])cc1 | inactive |
| O=P(O)(OCc1ccccc1)OCc1ccccc1 | inactive |
| C=C(C)C1CC=C(C)C(OC(C)=O)C1 (stereo not drawn) | inactive |
| Oc1c(Cl)ccc(Cl)c1Cl | inactive |
| C=C(C)C(=O)OCCCCCC | inactive |
| Cc1ccc2ccccc2c1[N+](=O)[O-] | inactive |
| Cc1cscn1 | inactive |
| CCOC(=O)OCC | inactive |
| C=CCCCCCC | inactive |
| C=C(C)C(=O)OCC(C)C | inactive |
| O=Cc1ccc(C(=O)O)cc1 | inactive |
| COc1ccc(N=[N+]([O-])c2ccc(OC)cc2)cc1 | inactive |
| CC(C)=CCl | inactive |

| Structure (SMILES) | Potency |
| --- | --- |
| Cc1ccc(CO)cc1 | inactive |
| COc1cccc2sc(N)nc12 | inactive |
| NC(=O)NC(N)=O | inactive |
| CN(C)CCCNCCCN | inactive |
| Cc1ccc2ncccc2c1 | inactive |
| Cc1cccc(C)c1 | inactive |
| O=C(O)c1cc(Cl)cc(Cl)c1 | inactive |
| CC(CCl)OC(C)CCl (stereo not drawn) | inactive |
| CCCCC(CC)COC(=O)CCCCC(=O)OCC(CC)CCCC (stereo not drawn) | inactive |
| CCCCN(CCO)CCCC | inactive |
| Nc1cc(Cl)c(N)c(Cl)c1 | inactive |
| CC(C)(c1cc(Br)c(OCC(Br)CBr)c(Br)c1)c1cc(Br)c(OCC(Br)CBr)c(Br)c1 (stereo not drawn) | inactive |
| C=Cc1ccccc1C=C | inactive |
| C/C=C1\CC2C=CC1C2 (stereo not drawn) | inactive |
| CNC(=O)c1ccccc1 | inactive |
| C/C=C(/C)C#N | inactive |
| O=c1[nH][nH]c(=O)c2cc([N+](=O)[O-])ccc12 | inactive |
| CC(C)CO | inactive |
| Cc1ccc(C#N)cc1 | inactive |
